The values that follow come from paper PMC7862700, “An all-to-all approach to the identification of sequence-specific readers for epigenetic DNA modifications on cytosine”.

Common to all, as to test: DAPPL (digital affinity profiling via proximity ligation, sequencing); 10 mM Tris-HCl pH 7.5, 50 mM NaCl, 1 mM DTT, 4% glycerol, room temperature, 30 min; GST-TFs on glutathione beads, 16-mer random dsDNA library, 0.1% formaldehyde crosslink after washing; high values mean tight binding
The target in one test is T1, FEV (Homo sapiens, UniProt Q99581 1-238).
T1 sequence: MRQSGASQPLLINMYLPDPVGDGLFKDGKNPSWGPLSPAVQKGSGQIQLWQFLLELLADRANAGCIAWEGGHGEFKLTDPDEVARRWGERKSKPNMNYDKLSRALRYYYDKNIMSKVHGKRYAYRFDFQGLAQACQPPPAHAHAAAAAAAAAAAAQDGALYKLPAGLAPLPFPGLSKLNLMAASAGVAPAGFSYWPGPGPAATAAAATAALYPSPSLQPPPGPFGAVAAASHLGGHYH
To be noted: protein: recombinant; tags: N-terminal GST; dsDNA, one strand shown. In outline: (§1)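 Human transcription factors were made in yeast as GST fusions, captured on glutathione beads and barcoded with DNA. With a tag-only sample included, the pool was incubated with 200 nmole of a random double-stranded 16-mer DNA library in Tris/NaCl/DTT/glycerol buffer at room temperature for 30 min, then crosslinked with 0.1% formaldehyde after washing, ligated by proximity, amplified and sequenced. For binding signal, each hexamer's read frequency for a factor is divided by its frequency for the tag-only sample.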

The target of the next test is ETV5 (Homo sapiens, UniProt P41161 1-510). Conditions: protein: recombinant; tags: N-terminal GST; dsDNA, one strand shown. The gist of the method:
as §1

The next test addresses HSF1 (Homo sapiens, UniProt Q00613 1-529). Conditions: protein: recombinant; tags: N-terminal GST; chain copies: 3; dsDNA, one strand shown. The gist of the method:
as §1

The next test addresses T2, SPIC (Homo sapiens, UniProt Q8N5J4 1-248).
T2 sequence: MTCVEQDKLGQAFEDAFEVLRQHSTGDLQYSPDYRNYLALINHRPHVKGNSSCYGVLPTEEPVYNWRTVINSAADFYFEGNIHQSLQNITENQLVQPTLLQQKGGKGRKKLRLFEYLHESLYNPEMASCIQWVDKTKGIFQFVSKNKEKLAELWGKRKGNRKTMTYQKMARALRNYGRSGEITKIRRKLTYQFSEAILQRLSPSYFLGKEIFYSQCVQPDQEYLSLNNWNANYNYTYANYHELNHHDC
Conditions: protein: recombinant; tags: N-terminal GST; dsDNA, one strand shown. In outline:
as §1

A further test deals with ELF4 (Homo sapiens, UniProt Q99607 1-663). To be noted: protein: recombinant; tags: N-terminal GST; dsDNA, one strand shown. The gist of the method: as §1
The target in a further test is T3, ELK4 (Homo sapiens, UniProt P28324-2 1-405).
T3 sequence: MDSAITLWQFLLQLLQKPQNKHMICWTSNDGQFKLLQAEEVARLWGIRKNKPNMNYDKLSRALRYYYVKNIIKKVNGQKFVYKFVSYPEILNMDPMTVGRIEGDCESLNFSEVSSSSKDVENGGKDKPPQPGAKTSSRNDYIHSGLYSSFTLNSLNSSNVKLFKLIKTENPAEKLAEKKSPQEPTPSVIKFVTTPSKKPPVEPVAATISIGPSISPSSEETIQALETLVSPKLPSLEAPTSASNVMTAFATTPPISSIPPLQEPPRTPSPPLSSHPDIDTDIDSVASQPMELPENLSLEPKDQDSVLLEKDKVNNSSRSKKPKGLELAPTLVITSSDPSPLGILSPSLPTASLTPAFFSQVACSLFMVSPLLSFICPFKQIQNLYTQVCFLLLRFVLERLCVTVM
To be noted: protein: recombinant; tags: N-terminal GST; dsDNA, one strand shown. The gist of the method:
as §1

The target in another test is T4, ETV2 (Homo sapiens, UniProt O00321 1-342).
T4 sequence: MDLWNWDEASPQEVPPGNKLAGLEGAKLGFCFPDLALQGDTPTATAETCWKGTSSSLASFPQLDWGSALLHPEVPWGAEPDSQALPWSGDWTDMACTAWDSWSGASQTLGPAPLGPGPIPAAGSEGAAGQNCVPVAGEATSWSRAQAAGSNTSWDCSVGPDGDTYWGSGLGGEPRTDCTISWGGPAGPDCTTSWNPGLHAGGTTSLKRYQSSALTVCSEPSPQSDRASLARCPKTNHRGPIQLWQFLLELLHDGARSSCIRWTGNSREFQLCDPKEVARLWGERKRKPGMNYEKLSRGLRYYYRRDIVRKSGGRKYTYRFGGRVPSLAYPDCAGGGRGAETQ
Conditions: protein: recombinant; tags: N-terminal GST; dsDNA, one strand shown. In outline:
as §1

A further test addresses T5, ELF3 (Homo sapiens, UniProt P78545 1-371).
T5 sequence: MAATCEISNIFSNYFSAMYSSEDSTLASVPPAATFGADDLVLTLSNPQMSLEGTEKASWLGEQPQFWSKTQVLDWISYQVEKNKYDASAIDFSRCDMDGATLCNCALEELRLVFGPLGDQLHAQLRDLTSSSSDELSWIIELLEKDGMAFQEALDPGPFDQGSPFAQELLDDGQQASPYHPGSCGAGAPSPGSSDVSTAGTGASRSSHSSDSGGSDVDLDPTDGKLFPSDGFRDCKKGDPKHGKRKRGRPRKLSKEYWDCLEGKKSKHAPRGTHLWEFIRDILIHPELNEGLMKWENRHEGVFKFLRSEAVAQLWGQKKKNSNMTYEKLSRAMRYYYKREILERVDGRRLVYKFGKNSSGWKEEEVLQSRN
Conditions: protein: recombinant; tags: N-terminal GST; dsDNA, one strand shown. The gist of the method: as §1

In a further test the target is CRX (Homo sapiens, UniProt O43186 1-299). To be noted: protein: recombinant; tags: N-terminal GST; dsDNA, one strand shown. The gist of the method: as §1
Another test concerns the target ETV1 (Homo sapiens, UniProt P50549 1-477). To be noted: protein: recombinant; tags: N-terminal GST; dsDNA, one strand shown. In outline: as §1
In another test the target is T6, ERF (Homo sapiens, UniProt P50548 1-548).
T6 sequence: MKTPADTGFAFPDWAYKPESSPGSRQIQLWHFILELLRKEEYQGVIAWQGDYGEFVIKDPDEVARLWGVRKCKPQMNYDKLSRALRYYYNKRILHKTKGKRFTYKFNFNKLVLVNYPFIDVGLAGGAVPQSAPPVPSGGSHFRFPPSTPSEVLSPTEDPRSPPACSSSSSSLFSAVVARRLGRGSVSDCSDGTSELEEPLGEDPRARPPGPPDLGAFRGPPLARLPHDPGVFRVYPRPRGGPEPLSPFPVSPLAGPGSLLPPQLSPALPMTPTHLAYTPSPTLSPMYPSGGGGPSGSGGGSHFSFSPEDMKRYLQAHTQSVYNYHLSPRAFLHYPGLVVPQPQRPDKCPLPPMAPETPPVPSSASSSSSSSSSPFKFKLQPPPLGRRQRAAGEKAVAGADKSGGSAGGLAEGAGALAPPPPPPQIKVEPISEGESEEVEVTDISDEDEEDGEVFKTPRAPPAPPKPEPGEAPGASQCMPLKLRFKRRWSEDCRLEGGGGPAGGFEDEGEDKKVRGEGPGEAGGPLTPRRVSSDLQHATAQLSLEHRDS
To be noted: protein: recombinant; tags: N-terminal GST; dsDNA, one strand shown. The gist of the method: as §1

A further test deals with T7, ETV3L (Homo sapiens, UniProt Q6ZN32 1-361).
T7 sequence: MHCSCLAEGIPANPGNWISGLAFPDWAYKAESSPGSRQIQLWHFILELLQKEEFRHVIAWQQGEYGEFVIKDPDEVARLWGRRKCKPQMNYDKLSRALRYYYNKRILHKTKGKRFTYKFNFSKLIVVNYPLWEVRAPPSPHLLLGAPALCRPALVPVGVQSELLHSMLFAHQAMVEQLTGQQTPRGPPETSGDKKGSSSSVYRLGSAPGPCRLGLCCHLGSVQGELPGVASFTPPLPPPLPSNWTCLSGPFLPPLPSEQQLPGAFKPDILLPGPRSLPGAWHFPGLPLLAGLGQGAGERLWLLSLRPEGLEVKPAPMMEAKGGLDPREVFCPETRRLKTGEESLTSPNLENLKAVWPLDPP
To be noted: protein: recombinant; tags: N-terminal GST; dsDNA, one strand shown. In outline: as §1

In the next test the target is T8, ETS2 (Homo sapiens, UniProt P15036 1-469).
T8 sequence: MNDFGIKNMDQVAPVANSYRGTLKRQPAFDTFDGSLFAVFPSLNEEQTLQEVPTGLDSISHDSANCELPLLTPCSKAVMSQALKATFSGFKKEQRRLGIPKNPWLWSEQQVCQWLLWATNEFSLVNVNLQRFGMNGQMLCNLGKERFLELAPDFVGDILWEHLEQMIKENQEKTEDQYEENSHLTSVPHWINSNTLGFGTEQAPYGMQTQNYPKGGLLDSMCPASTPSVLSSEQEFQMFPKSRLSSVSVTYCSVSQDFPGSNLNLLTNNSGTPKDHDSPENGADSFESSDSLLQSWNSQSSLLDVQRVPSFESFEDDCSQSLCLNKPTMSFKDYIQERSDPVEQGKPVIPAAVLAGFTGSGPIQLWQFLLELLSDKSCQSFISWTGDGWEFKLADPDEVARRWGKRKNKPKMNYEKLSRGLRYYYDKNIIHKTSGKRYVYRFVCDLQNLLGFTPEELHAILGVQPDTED
To be noted: protein: recombinant; tags: N-terminal GST; dsDNA, one strand shown. The gist of the method: as §1

A further test has as its target T9, SPDEF (Homo sapiens, UniProt O95238 1-335).
T9 sequence: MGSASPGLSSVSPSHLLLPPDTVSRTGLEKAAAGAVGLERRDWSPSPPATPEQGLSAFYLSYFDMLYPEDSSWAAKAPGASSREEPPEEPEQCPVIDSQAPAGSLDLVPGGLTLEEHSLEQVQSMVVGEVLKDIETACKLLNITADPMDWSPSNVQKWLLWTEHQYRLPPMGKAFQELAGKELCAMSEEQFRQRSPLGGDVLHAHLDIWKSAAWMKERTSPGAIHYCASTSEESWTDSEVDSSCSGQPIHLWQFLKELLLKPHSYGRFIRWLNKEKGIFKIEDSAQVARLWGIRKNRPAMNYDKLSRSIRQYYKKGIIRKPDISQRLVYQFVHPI
Conditions: protein: recombinant; tags: N-terminal GST; dsDNA, one strand shown. The gist of the method:
as §1

A further test deals with T10, ETV7 (Homo sapiens, UniProt Q9Y603 1-341).
T10 sequence: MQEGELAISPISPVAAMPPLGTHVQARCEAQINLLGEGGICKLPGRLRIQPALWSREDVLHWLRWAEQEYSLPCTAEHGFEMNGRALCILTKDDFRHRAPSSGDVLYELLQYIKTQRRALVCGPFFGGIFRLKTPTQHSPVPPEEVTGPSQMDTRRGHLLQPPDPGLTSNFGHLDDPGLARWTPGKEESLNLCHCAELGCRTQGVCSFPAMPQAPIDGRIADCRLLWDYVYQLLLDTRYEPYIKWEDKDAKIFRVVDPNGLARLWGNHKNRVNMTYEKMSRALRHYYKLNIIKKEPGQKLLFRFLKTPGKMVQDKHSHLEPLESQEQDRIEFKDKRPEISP
Conditions: protein: recombinant; tags: N-terminal GST; dsDNA, one strand shown. In outline:
as §1

The next test concerns the target T11, ELF5 (Homo sapiens, UniProt Q9UKW6-2 1-255).
T11 sequence: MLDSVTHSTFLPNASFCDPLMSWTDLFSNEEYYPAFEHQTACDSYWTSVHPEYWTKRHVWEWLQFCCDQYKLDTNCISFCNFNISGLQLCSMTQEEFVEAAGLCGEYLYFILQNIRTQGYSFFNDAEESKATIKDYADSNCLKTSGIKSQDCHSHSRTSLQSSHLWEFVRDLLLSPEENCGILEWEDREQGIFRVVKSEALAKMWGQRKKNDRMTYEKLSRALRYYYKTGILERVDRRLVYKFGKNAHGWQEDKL
Conditions: protein: recombinant; tags: N-terminal GST; dsDNA, one strand shown. The gist of the method:
as §1

Another test addresses T12, ETV3 (Homo sapiens, UniProt P41162-2 1-143).
T12 sequence: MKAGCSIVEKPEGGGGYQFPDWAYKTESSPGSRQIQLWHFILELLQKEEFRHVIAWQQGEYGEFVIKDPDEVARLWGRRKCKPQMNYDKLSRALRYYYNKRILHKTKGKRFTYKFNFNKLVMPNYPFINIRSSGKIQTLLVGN
Conditions: protein: recombinant; tags: N-terminal GST; dsDNA, one strand shown. The gist of the method:
as §1

In a further test the target is ETV6 (Homo sapiens, UniProt P41212 1-452). To be noted: protein: recombinant; tags: N-terminal GST; dsDNA, one strand shown. In outline:
as §1

Sequence of ELF4 (Q99607 whole entry): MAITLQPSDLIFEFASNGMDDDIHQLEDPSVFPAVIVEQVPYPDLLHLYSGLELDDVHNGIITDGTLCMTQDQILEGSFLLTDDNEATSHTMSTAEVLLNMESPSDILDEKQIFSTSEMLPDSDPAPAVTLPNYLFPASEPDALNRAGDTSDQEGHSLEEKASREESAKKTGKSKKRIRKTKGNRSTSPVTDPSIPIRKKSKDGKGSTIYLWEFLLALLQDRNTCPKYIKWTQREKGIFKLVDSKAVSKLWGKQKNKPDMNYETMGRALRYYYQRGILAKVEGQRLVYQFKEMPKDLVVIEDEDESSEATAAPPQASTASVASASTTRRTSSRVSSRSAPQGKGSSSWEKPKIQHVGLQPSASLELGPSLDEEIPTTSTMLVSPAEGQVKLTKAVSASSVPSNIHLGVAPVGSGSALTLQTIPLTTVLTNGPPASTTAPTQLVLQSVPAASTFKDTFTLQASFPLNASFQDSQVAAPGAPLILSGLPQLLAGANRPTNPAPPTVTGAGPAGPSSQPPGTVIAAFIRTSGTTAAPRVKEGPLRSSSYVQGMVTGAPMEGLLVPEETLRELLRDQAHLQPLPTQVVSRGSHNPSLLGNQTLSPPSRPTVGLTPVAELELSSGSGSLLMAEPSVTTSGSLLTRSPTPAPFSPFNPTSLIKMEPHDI
Sequence of ETV5 (P41161 whole entry): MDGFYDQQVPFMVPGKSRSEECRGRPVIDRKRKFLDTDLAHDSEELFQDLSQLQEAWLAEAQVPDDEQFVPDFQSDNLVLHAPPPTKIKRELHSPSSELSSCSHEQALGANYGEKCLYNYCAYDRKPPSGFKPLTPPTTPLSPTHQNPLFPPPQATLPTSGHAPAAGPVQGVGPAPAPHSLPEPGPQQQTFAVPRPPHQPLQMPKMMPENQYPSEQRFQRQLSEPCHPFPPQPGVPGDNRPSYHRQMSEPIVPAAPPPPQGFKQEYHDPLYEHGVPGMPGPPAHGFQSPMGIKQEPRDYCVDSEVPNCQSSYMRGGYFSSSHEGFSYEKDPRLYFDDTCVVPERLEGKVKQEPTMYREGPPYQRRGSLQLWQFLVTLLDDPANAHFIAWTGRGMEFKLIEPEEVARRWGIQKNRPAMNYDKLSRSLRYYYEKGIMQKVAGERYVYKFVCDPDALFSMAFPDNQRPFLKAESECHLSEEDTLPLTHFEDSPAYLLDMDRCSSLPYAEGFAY
Sequence of HSF1 (Q00613 whole entry): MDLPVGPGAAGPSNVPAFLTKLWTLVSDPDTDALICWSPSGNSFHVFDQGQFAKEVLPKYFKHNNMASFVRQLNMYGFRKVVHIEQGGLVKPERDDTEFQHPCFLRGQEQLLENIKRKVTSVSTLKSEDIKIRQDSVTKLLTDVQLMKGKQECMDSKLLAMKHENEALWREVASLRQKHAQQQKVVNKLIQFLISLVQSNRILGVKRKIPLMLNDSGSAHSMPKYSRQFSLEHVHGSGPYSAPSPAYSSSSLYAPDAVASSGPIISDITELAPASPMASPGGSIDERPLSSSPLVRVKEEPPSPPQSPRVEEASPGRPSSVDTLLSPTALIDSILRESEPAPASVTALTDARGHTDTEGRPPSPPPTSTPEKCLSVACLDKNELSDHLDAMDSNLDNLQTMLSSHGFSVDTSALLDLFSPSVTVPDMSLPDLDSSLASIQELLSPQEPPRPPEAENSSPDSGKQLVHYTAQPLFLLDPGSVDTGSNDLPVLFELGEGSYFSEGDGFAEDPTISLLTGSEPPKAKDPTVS
Sequence of ETV6 (P41212 whole entry): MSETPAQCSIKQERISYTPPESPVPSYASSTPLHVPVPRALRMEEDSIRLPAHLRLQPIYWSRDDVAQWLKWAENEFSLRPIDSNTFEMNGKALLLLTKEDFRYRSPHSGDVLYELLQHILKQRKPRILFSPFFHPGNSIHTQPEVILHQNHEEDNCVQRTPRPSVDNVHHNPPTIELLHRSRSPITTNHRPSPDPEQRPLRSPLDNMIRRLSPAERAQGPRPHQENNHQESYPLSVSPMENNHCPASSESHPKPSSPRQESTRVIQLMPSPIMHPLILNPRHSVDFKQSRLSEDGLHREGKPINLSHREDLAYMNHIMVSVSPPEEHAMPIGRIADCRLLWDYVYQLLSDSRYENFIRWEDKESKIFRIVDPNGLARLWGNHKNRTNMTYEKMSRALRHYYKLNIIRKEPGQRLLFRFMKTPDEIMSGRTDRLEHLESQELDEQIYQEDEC
Sequence of CRX (O43186 whole entry): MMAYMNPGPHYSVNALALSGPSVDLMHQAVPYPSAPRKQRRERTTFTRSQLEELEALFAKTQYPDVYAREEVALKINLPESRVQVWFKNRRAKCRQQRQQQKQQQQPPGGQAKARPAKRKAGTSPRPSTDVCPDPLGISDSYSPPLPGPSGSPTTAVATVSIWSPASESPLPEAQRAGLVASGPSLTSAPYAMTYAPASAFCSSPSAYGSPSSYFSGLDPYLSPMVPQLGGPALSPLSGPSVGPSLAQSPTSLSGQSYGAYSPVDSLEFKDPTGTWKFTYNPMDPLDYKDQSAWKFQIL
Sequence of ETV1 (P50549 whole entry): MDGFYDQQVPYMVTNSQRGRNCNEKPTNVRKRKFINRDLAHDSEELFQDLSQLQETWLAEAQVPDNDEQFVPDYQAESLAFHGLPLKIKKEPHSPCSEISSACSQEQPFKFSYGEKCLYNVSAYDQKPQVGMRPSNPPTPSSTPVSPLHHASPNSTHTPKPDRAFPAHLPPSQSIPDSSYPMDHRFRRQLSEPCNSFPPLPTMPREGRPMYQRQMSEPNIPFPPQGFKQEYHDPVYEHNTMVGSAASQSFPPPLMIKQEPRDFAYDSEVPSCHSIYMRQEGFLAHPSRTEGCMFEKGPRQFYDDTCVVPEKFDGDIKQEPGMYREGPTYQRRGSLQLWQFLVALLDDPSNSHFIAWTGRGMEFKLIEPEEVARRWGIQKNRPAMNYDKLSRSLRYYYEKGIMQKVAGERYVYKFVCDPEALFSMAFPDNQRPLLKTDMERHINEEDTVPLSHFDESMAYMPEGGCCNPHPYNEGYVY

Turning to GATTAT, the binding signal with FEV is 1.01 fold enrichment (6-mer frequency, TF over GST control); with ETV5, 1.03 fold enrichment (6-mer frequency, TF over GST control); with HSF1, 2.66 fold enrichment (6-mer frequency, TF over GST control); with SPIC, 1.09 fold enrichment (6-mer frequency, TF over GST control); with ELF4 it was 1.14 fold enrichment (6-mer frequency, TF over GST control); in the test with ELK4 it was 1.06 fold enrichment (6-mer frequency, TF over GST control). For the same sequence, the binding signal with ETV2 is 1.07 fold enrichment (6-mer frequency, TF over GST control); with ELF3 it was 1.16 fold enrichment (6-mer frequency, TF over GST control); with CRX, 4.27 fold enrichment (6-mer frequency, TF over GST control); with ETV1 it was 1.06 fold enrichment (6-mer frequency, TF over GST control); with ERF it was 1.06 fold enrichment (6-mer frequency, TF over GST control); with ETV3L, 1.11 fold enrichment (6-mer frequency, TF over GST control). For the same sequence, the binding signal in the test with ETS2 is 1.04 fold enrichment (6-mer frequency, TF over GST control); with SPDEF it was 1.1 fold enrichment (6-mer frequency, TF over GST control); with ETV7, 1.18 fold enrichment (6-mer frequency, TF over GST control); with ELF5, 1.04 fold enrichment (6-mer frequency, TF over GST control); with ETV3 it was 1.04 fold enrichment (6-mer frequency, TF over GST control); with ETV6, 1.12 fold enrichment (6-mer frequency, TF over GST control).
